Results reported in ChEMBL document CHEMBL3988442, “University of Dundee, Small-Polar-MMV Screening Library” (2021).
Screen size: about 48,000 compounds; about 13,000 (27%) showed an effect of 50% or more. The list shows a part of the results.

What follows are compounds tested on Wolbachia pipientis (assay: Anti-Wolbachia Cell-Based Screen). Conditions: 5 µM.
Type: functional
Parameters: scale not given: in the data most compounds retested in dose-response had high values

SMILES | Percent Effect [%]
CCc1nnc2n1CCN(C(=O)c1cn(-c3ccccc3)nn1)C2 | 104.4
COC[C@@]12CCO[C@@H]1CCN(Cc1ccc(C)s1)C2.O=C(O)C(F)(F)F | -10.75
Cc1nc(C)c(C)c(N2C[C@@H](CN3CCCN(C)CC3)[C@@H](CO)C2)n1 | 1.463
CC(C)c1cccc(CSc2nnc(CN3CCCC3=O)o2)n1 | 6.014
CN(C)c1ccc(C(=O)N2C[C@@H](CN3CCCCC3)[C@@H](CO)C2)cc1 | -5.628
O=C(COC1CCCCC1)N1CCN(C(=O)Cc2ccccn2)CC1 | -7.801
O=C(c1cccs1)N1CCc2c(nc(N3CCCCC3)[nH]c2=O)C1 | 121.5
O=S(=O)(NCC1(O)CCOc2ccccc21)c1ccc(Br)s1 (stereo not drawn) | -8.06
c1cc(CNCc2ccnc(N3CCCC3)c2)c2c(c1)OCO2 | -29.77
Cc1nnc(CCNC(=O)C(c2ccc(F)cc2)N(C)C)[nH]1 (stereo not drawn) | 15.69
NC(=O)CN1CC2(CCC1=O)CCN(Cc1cc(F)cc(F)c1)CC2 | 6.606
CCOCC1CN(S(=O)(=O)C2CC2)Cc2nn(C)cc21 (stereo not drawn) | -10.65
O=C1CCOCCN1Cc1ccc(Cl)c(F)c1 | -26.47
O=C(CCS(=O)(=O)C1CCCC1)NCCc1ccc2c(c1)OCCO2 | -0.351
CCn1ccnc1CN1CCCN(C(=O)c2cnc(C)cn2)CC1 | 120.4
Cc1nc(CN2CCc3ncnc(C4CCOC4)c3CC2)cs1.O=C(O)C(F)(F)F (stereo not drawn) | -5.983
COCC(=O)NCCn1nc(-c2cc(C)oc2C)ccc1=O | 96.68
Cc1cc(NC(=O)NCc2ccc(S(=O)(=O)N3CCCC3)s2)no1 | -7.015
Cc1nnc(N2CCCC3(CN(c4ccccn4)CCO3)C2)o1.O=C(O)C(F)(F)F (stereo not drawn) | 102.3
CCn1ncc(-c2nc3c[nH]n(CC)c-3n2)c1C | -16.08
Cc1ccc(CNc2cc(N3CCCC3CO)ncn2)s1 (stereo not drawn) | 116.3
CCN(Cc1nc(Cc2ccccc2)no1)C1CC1 | 93.91
Cc1cc(C)n(CC2(CNC(=O)C(c3ccc(F)cc3)N(C)C)CC2)n1 (stereo not drawn) | 1.569
CNCC(=O)N[C@H]1CN(c2nc(C)c3c(n2)CCCC3)C[C@@H]1C1CC1 | -22.84
CC1CCCCN1Cc1nc(C2CC2)no1 (stereo not drawn) | 23.82
CS(=O)(=O)N1CCO[C@@H]2CN(C(=O)c3ccnnc3)C[C@@H]2C1 | 110.1
CS(=O)(=O)c1ccc(-c2ccccc2C(=O)O)cc1 | 122

SMILES | Percent Effect [%]
COC(=O)C(C)NC(=O)CSCc1nc(O)c2cc(C(C)C)sc2n1 (stereo not drawn) | 3.354
COc1cc(N2C[C@@H]3COC[C@]3(COc3ccccn3)C2)ncn1.O=C(O)C(F)(F)F.O=C(O)C(F)(F)F | 106
CC(C)(C)NC(=O)NCc1cnn2ccccc12 | -7.455
O=C(CCCc1cn[nH]c1)N1C[C@@H](CN2CCOCC2)[C@@H](CO)C1 | 24.78
O=C1CCC(c2nc(C3CCN(C(=O)Cc4cccs4)CC3)no2)N1 (stereo not drawn) | 131.4
O=C(Nc1ccccc1)NC1CCN(C2CCOC2)CC1 (stereo not drawn) | -12.98
CCN(Cc1noc(C)n1)C(=O)CCn1c(C)cc2ccccc21 | -6.675
CCn1c(C(=O)N2CCN(CC[S+](C)[O-])CC2)cc2ccccc21 (stereo not drawn) | 101.9
CN(Cc1ccco1)C(=O)[C@H]1CSCN1C(=O)OC(C)(C)C | 12.78
OCCN(Cc1ccccc1)Cc1nc(-c2ccc3c(c2)OCO3)no1 | 99.41
COc1ccccc1N(C)Cc1nc2c(cnn2C)c(=O)[nH]1 | -7.278
CCN(Cc1cnn(C)c1)S(=O)(=O)c1ccc(NC(=O)C(C)(C)C)cc1 | -17.75
N#Cc1ccsc1NC(=O)CN1CCn2c(nnc2C2CC2)C1 | 118.5
Cc1ccc(CC(=O)NCC(Cc2ccc(F)cc2)C(N)=O)cn1 (stereo not drawn) | 110.1
Cc1cc(C(=O)N2CCCC3(COCCN(CCN(C)C)C3)C2)no1.O=C(O)C(F)(F)F.O=C(O)C(F)(F)F (stereo not drawn) | -4.031
CC(C)N(C)[C@@H]1CCN(C(=O)c2ccc[nH]2)[C@H]1Cc1cnn(C)c1 | -2.599
CS(=O)(=O)NC(=O)c1cc(Cl)c2c(c1)OCCCO2 | 1.063
CC1CCN(C)c2ccccc2N1C(=O)c1ccnc(-n2cncn2)c1 (stereo not drawn) | -2.842
c1ccc(-n2cncn2)c(CNCCn2cccn2)c1 | -10.78
CCS(=O)(=O)N1CCc2ccc(NC(=O)Nc3ccc(F)cc3F)cc21 | 3.435
N#CCCN(CCC#N)C(=O)c1ccc(OCC2CC2)cc1 | 8.167
CCCN1CCCN(C(=O)C(CC)N2CCCC2=O)CC1 (stereo not drawn) | -5.426
Cc1nc(N(C)C)nc(C)c1NC(=O)c1ccco1 | 16.89
Cc1nnc(C(C)N(C)Cc2c(C)nn(-c3ccccc3)c2C)o1 (stereo not drawn) | 2.363
COc1nc2c(cc1C(=O)N1CCCOC(Cn3cccn3)C1)CCC2 (stereo not drawn) | 0.1052
CCn1ncc(C(=O)N2CCN(CC3CCCO3)CC2)c1C (stereo not drawn) | -12.64
